Records with an inconclusive call do not appear. Active and inactive are the calls of the source. How the source made its calls, unless noted: active means hit-call score of the fitted dose curve at least 0.9, where 1 is the maximum; inactive means score below 0.9.

The target in assay [1] is Nucleoli Translocation, AR (gene 367) (UniProt P10275). Kind of assay: UPITT_HCI_U2OS_AR_TIF2_Nucleoli_Antagonist: University of Pittsburgh U2OS Androgen Receptor-Transcriptional Intermediary Factor 2 (AR-TIF2) Antagonism High Content Imaging Assay for Nucleoli Translocation (AID 2283997; active means hit-call score of the fitted dose curve at least 0.9, where 1 is the maximum). Summed up:
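An antagonist-mode imaging screen: engineered U2OS (AR-RFP, TIF2-GFP) exposed to 20 uM compound, 0.2% DMSO. Activity reflects nucleolar red fluorescence change relative to DHT baseline.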

Assay [2] has the same target. Kind of assay: UPITT_HCI_U2OS_AR_TIF2_Nucleoli_Agonist: University of Pittsburgh U2OS Androgen Receptor-Transcriptional Intermediary Factor 2 (AR-TIF2) Agonism High Content Imaging Assay for Nucleoli Translocation (AID 2283998; active means hit-call score of the fitted dose curve at least 0.9, where 1 is the maximum). In short, it runs like this: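 U2OS cells expressing RFP-tagged human AR and GFP-tagged TIF2; red fluorescence in nucleoli quantified by high-content imaging. Primary screen at 20 uM final (0.2% DMSO); concentration-response 0.195–50 uM (0.5% DMSO), fitted upward versus DMSO.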

For assay [3], the target named is Ratio of Nucleoli Translocation and Cytoplasm, AR (gene 367) (UniProt P10275). Kind of assay: UPITT_HCI_U2OS_AR_TIF2_Nucleoli_Cytoplasm_Ratio_Antagonist: University of Pittsburgh U2OS Androgen Receptor-Transcriptional Intermediary Factor 2 (AR-TIF2) Antagonism High Content Imaging Assay for Ratio of Nucleoli Translocation and Cytoplasm (AID 2283999; active means hit-call score of the fitted dose curve at least 0.9, where 1 is the maximum;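 further: antagonists lower the DHT-driven ratio of nucleolar to cytoplasmic red signal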). Summed up:
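Compounds were added to U2OS cells carrying red-fluorescent AR and green-fluorescent TIF2, first at 20 uM, with hits confirmed in triplicate and titrated from 0.195 to 50 uM. Nucleolar versus cytoplasmic AR-RFP fluorescence was then quantified by imaging, with analysis relative to DHT.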

For assay [4] the target is unchanged. Kind of assay: UPITT_HCI_U2OS_AR_TIF2_Nucleoli_Cytoplasm_Ratio_Agonist: University of Pittsburgh U2OS Androgen Receptor-Transcriptional Intermediary Factor 2 (AR-TIF2) Agonism High Content Imaging Assay for Ratio of Nucleoli Translocation and Cytoplasm (AID 2284000; active means hit-call score of the fitted dose curve at least 0.9, where 1 is the maximum;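 further: hits raise the red nucleolar to cytoplasm ratio above vehicle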). Summed up: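 Primary screen at 20 uM final (0.2% DMSO), then triplicate confirmation and dose-response from 0.195 to 50 uM final (0.5% DMSO). Cells: U2OS with AR-RFP and TIF2-GFP. Endpoint is the nucleoli/cytoplasm red-fluorescence ratio, gain-of-signal vs DMSO.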

Assay [5] is described as follows: CCTE_Simmons_MITO_basal_resp_rate: CCTE's HepG2 Seahorse XF Respirometric Screening Assay at Basal Respiratory State, Simmons Lab (AID 2284001). Particulars: actives raise or lower the signal. In short, it runs like this: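 Readout is oxygen consumption rate after test compound injection, measured by Seahorse XF in HepG2 cells. Seven concentrations from 125 nM up to 100 uM final are tested, and activity in either direction is fitted against DMSO.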

A short description of assay [6]: CCTE_Simmons_MITO_inhib_resp_rate: CCTE's HepG2 Seahorse XF Respirometric Screening Assay at Inhibited Respiratory State [full ETC block], Simmons Lab (AID 2284006). The following applies: actives raise or lower the signal. In short, it runs like this:
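Seahorse respirometry, HepG2, 72 min total, 6-min mix/measure cycles. Cpd 125 nM–100 uM final ×7, n=3 biological. Sequential FCCP, rotenone/antimycin A; inhibited-respiration OCR, bidirectional fit vs DMSO.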

The nature of assay [7]: CCTE_Simmons_MITO_viability: CellTiter-Glo Viability Assessment for CCTE's HepG2 Seahorse XF Respirometric Screening Assay [post-hoc], Simmons Lab (AID 2284007; active means hit-call score of the fitted dose curve at least 0.9, where 1 is the maximum;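 on AC50: cells exposed to chemical for 90 min before the ATP read; actives lower ATP signal relative to DMSO baseline meaning reduced viability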). In short, it runs like this: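 Cytotoxicity readout: ATP quantitation via luciferase in HepG2 cells treated 90 min with seven titrated concentrations (125 nM to 100 uM, final). Curves fitted relative to DMSO negative control, three biological replicates per concentration.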

Assay [8] can be described thus: CCTE_Shafer_MEA_acute_spike_number: CCTE's Neural Acute Assay for Total Number of Spikes, Shafer Lab (AID 2284008).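 On AC50: curve fitted for decrease in spike count so AC50 reflects inhibitors.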 In short, it runs like this:
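Rat primary cortical neurons on 48-well MEA plates, DIV 13 or 15, at 37 C. 40 min baseline then 40 min with compound (0.03-40 uM); spikes detected at 8x rms noise, expressed as percent change from baseline.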

Assay [9] in a line: CCTE_Shafer_MEA_acute_firing_rate_mean: CCTE's Neural Acute Assay for Mean Firing Rate, Shafer Lab (AID 2284009).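 Further: analyzed for loss of signal so actives lower firing rate relative to DMSO.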 In short, it runs like this: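 Spontaneous spiking of primary rat cortical networks, DIV 13/15, 37 C. Compound 0.03-40 uM, n ≥3 wells; 40 min baseline vs 40 min treated. Endpoint fitted in loss-of-signal direction against DMSO.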
A short description of assay [10]: CCTE_Harrill_HTTr_Viability_MCF7: CCTE's 6-hour Cell Viability Assessment for the High-Throughput Transcriptomics (HTTr) Platform, in MCF-7 cells cultured in DMEM + 10% fetal bovine serum, Harrill Lab (AID 2284010). Summed up: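 Read-out is propidium iodide gain of signal by high-content imaging, reflecting membrane integrity loss. Measurements are taken 6 h after dosing, eight concentrations per chemical, with DMSO serving as baseline for bidirectional curve fitting.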

A short description of assay [11]: CCTE_Harrill_HTTr_Apoptosis_MCF7: CCTE's 6-hour Apoptosis Assessment for the High-Throughput Transcriptomics (HTTr) Platform, in MCF-7 cells cultured in DMEM + 10% fetal bovine serum, Harrill Lab (AID 2284011). In short, it runs like this:
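MCF-7 cells in DMEM + 10% FBS exposed 6 h to chemicals over an eight-point dilution series. Caspase-3/7 activation imaged by high-content CellEvent Green staining; fitted bidirectionally versus DMSO.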

A short description of assay [12]: CCTE_Harrill_HTTr_CellCount_MCF7: CCTE's Cell Proliferation Assessment for the High-Throughput Transcriptomics (HTTr) Platform, Harrill Lab (AID 2284012; active means hit-call score of the fitted dose curve at least 0.9, where 1 is the maximum;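 further: cells exposed to compound for six hours; intended direction is loss of nuclei count meaning fewer cells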). In short, it runs like this:
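Cell count served as viability reporter: loss of Hoechst-stained nuclei, counted by high content imaging, marks decreased growth or survival. Exposure was 6 h in MCF-7 cells across eight concentrations, with DMSO as baseline.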

A short description of assay [13]: CCTE_Shafer_MEA_acute_burst_number: CCTE's Neural Acute Assay for Single-Electrode Bursts, Shafer Lab (AID 2284013). In short, it runs like this: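 Burst totals were derived with adaptive spike detection (8x rms threshold) on filtered signals from rat cortical cultures; change relative to pre-treatment baseline after 40-min compound exposure (0.03-40 uM) was fitted in the negative direction against DMSO.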

The nature of assay [14]: CCTE_Shafer_MEA_acute_burst_duration_mean: CCTE's Neural Acute Assay for Mean Burst Duration, Shafer Lab (AID 2284014).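 Further: hits are decreases in mean burst duration relative to DMSO controls.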 In short, it runs like this: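 Acute exposure of mature rat cortical networks (DIV 13 or 15) grown on microelectrode arrays to 0.03-40 uM compound. Mean burst duration compared with the 40-min pre-dose baseline over a 40-min post-dose recording at 37 C.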

The nature of assay [15]: CCTE_Harrill_HTTr_Apoptosis_DMEM_12hr: (Pilot) CCTE's 12-hour Apoptosis Assessment for the High-Throughput Transcriptomics (HTTr) Platform, in MCF-7 cells cultured in DMEM + 10% fetal bovine serum, Harrill Lab (AID 2283982). In short, it runs like this:
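Caspase-3/7 activity was measured by high-content imaging (CellEvent Caspase 3/7 Green) after a 12-hour exposure of MCF-7 cells grown in DMEM with 10% FBS. Eight-point concentration series, fitted bidirectionally against vehicle.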

Assay [16] in a line: CCTE_Harrill_HTTr_Apoptosis_DMEM_24hr: (Pilot) CCTE's 24-hour Apoptosis Assessment for the High-Throughput Transcriptomics (HTTr) Platform, in MCF-7 cells cultured in DMEM + 10% fetal bovine serum, Harrill Lab (AID 2283983). Summed up: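 Caspase-3/7 activity read by high-content imaging (CellEvent Green reagent) 24 h after dosing. MCF-7 cells grown in DMEM with 10% FBS received an eight-point concentration series; fits were bidirectional versus DMSO.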

The nature of assay [17]: CCTE_Harrill_HTTr_Apoptosis_PRF_DMEM_6hr: (Pilot) CCTE's 6-hour Apoptosis Assessment for the High-Throughput Transcriptomics (HTTr) Platform, in MCF-7 cells cultured phenol red-free DMEM + 10% charcoal-stripped fetal bovine serum, Harrill Lab (AID 2283984). In short, it runs like this: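 Caspase-3/7 activity (CellEvent Green) read by high-content imaging 6 h after dosing, eight concentrations. Cells: MCF-7, phenol red-free DMEM with 10% charcoal-stripped serum. Curves fit both directions against DMSO.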

Assay [18] in a line: CCTE_Harrill_HTTr_Apoptosis_PRF_DMEM_12hr: (Pilot) CCTE's 12-hour Apoptosis Assessment for the High-Throughput Transcriptomics (HTTr) Platform, in MCF-7 cells cultured in phenol red-free DMEM + 10% charcoal-stripped fetal bovine serum, Harrill Lab (AID 2283985). Summed up: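 Caspase-3/7 activity by CellEvent Green high content imaging after 12 h compound exposure (eight concentrations) in MCF-7 grown in phenol red-free DMEM plus 10% charcoal-stripped serum; DMSO as baseline.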

The nature of assay [19]: CCTE_Harrill_HTTr_Apoptosis_PRF_DMEM_24hr: (Pilot) CCTE's 24-hour Apoptosis Assessment for the High-Throughput Transcriptomics (HTTr) Platform, in MCF-7 cells cultured in phenol red-free DMEM + 10% charcoal-stripped fetal bovine serum, Harrill Lab (AID 2283986). Summed up:
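Eight concentrations tested for 24 h on MCF-7 grown in charcoal-stripped serum, phenol red-free DMEM. High content imaging of CellEvent Caspase 3/7 Green signal gives apoptosis read-out, fitted both ways relative to DMSO.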

The next assay has as its system DIO1 (gene 1733). The experiment in a line: CCTE_GLTED_hDIO1: CCTE's human Deiodinase 1 (DIO1) Inhibition Assay, Great Lakes Toxicology and Ecology Division (GLTED) Lab (AID 2283987; active means hit-call score of the fitted dose curve at least 0.9, where 1 is the maximum;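 further: isolated human DIO1 enzyme in a cell-free setup rather than cells; enzyme activity read as free iodide liberated from substrate via Sandell-Kolthoff colorimetry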). In short, it runs like this: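 Cell-free human DIO1 enzyme incubated 3 h with test chemical; iodide freed from substrate then measured by Sandell-Kolthoff absorbance. Run in triplicate; loss of signal relative to DMSO taken as inhibition.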

Chain of Ratio of Nucleoli Translocation and Cytoplasm, AR (gene 367) (P10275 whole entry, looked up): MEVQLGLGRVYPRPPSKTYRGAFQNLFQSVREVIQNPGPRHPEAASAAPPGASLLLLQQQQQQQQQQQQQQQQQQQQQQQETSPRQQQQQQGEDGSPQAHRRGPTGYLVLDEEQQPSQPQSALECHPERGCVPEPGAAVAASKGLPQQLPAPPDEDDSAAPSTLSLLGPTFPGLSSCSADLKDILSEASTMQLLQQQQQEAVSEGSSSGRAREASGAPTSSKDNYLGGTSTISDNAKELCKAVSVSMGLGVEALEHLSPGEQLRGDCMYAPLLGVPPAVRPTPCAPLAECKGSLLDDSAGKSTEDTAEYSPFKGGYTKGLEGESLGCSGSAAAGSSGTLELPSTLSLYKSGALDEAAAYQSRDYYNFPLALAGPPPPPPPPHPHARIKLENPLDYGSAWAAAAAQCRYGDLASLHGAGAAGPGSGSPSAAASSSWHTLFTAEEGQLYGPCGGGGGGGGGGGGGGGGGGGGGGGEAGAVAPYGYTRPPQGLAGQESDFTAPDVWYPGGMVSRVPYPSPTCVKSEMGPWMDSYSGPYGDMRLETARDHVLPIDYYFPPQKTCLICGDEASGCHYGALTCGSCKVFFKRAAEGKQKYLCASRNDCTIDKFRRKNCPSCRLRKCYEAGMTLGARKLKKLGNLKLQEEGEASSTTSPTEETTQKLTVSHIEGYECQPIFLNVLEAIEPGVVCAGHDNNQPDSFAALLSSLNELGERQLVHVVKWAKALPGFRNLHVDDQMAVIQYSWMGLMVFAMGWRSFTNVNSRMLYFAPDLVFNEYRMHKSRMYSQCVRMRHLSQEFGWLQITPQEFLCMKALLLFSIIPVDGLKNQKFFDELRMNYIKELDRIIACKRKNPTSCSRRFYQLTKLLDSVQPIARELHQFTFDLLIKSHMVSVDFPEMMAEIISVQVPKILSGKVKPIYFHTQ
Chain of Nucleoli Translocation, AR (gene 367) (P10275 whole entry, looked up): as above

Broadly, the AC50 is the concentration giving half of the maximal activity seen. Regarding `CCOP(=O)(NC(C)C)Oc1ccc(SC)c(C)c1` (centres undefined), the outcome in assay [1], in assay [2], in assay [3], in assay [4], in assay [5] and in assay [6] was inactive. Further, the molecule was classed as inactive in assay [7], in assay [10], in assay [11], in assay [12], in [13] and in assay [14]. The concentration at half-maximal activity (AC50) in assay [8] and in [9] was 10.2 µM (active) each time.

For the molecule `N#CSCSC#N`, the concentration at half-maximal activity (AC50) in assay [1] is 16.5 µM (active); in assay [3], 12.7 µM (active); in assay [5] it was 32.6 µM (active); in assay [7], 67.6 µM (active); in [12], 92.6 µM (active). Further, the outcome in [2], in assay [6], in assay [8], in assay [9], in assay [10] and in assay [11] was inactive. Besides, the molecule was classed as inactive in assay [13] and in [14].

Turning to `CCNc1nc(Cl)nc(NC(C)(C)C#N)n1`, the result in assay [15], in assay [16], in assay [17], in assay [18], in assay [19] and in assay [10] was inactive. Moreover, in assay [11], the outcome was inactive.

With `CCc1cccc(CC)c1N(COC)C(=O)CCl`, the AC50 in [1] is 20.1 µM (active); in assay [3] it was 12.8 µM (active); in assay [5], 36.6 µM (active). The result in assay [2], in assay [4], in [6], in assay [7], in assay [10] and in assay [11] was inactive.

As for `CCc1cccc(C)c1N(C(=O)CCl)C(C)COC` (centres undefined), the half-maximal activity concentration (AC50) with DIO1 (gene 1733) was 64.2 µM (active); in [5] it was 23.7 µM (active); in assay [8] it was 27 µM (active); in [9], 27 µM (active); in assay [13], 14.8 µM (active). For the same molecule, the result in assay [6], in assay [7], in assay [10], in [11], in assay [12] and in assay [14] was inactive.

For `COP(=O)(OC)OC(Br)C(Cl)(Cl)Br` (centres undefined), the concentration at half-maximal activity (AC50) in assay [1] is 13.6 µM (active); in [2] it was 79 µM (active); in [4], 77.9 µM (active); in assay [7], 50 µM (active). In addition, the result in [3], in assay [5], in assay [6], in assay [10], in assay [11] and in assay [12] was inactive.

The values are drawn from PubChem BioAssay (EPA / NIEHS).
